Assay results published in PubChem BioAssay AID489018 (Southern Research Specialized Biocontainment Screening …, 2010).
The whole screen tested about 2,300 compounds, of which about 350 (15%) were called active. These entries were drawn from the full list. Entries with a potency or affinity are not part of this list. A number with no mark means an inactive call. No rule for the calls is given here.

Assay: HepG2 cell cytotoxicity, dose response, cytotoxicity control for non-replicating M. tuberculosis project (AID 489018);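 also: HepG2 human liver cells; 100% = vehicle-treated cells and 0% = background signal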
Details: series mostly up to 20 µM; viability: at the top concentration

SMILES	viability
CC(C)(C)NC(=O)COC(=O)c1snc(C(=O)NC2CCCCC2)c1N	74.4%
COc1ccc([N+](=O)[O-])c(S(=O)(=O)c2ccc(Cl)cc2)n1	70.5%
CCS(=O)(=O)c1c([N+](=O)[O-])ncn1C	92.7% [at 5 µM]
CCOC(=O)c1c(C)nc2cc(C)ccn12	94.2%
COC(=O)c1ccc(COC(=O)c2ccccn2)cc1	105%
CCc1ccc(/C=N/NC(=O)c2ccccn2)cc1	103% [at 5 µM]
CCOc1ccc(C(=O)N/N=C/c2cccc3cccnc23)cc1	97.7% [at 5 µM]
CCOc1ccc(C(=O)N/N=C(/C)C2C(=O)c3ccccc3C2=O)cc1	92.2%
O=C1NC(=O)N(Cc2ccc(F)cc2)C(=O)/C1=C\c1ccc([N+](=O)[O-])s1	102%
O=C(OCc1nnc(-c2ccccc2)o1)c1ccc(Br)o1	106%
Cc1ccccc1-n1c(C)cc(/C=N/NC(=O)c2ccncc2)c1C	92.9%
CC(C)Cn1c([N+](=O)[O-])nc2c1c(=O)[nH]c(=O)n2C	103%
CN1CCC(O)(c2cccs2)C(C(=O)c2cccs2)C1 (stereo not drawn)	113%
COc1ccc(C(C#N)=C2C=CC(=NO)C=C2)cc1	87.4%
CC/C(=C\C=C\[C@@H]1C=C[C@@H]2CCC[C@H]2[C@@H]1C(=O)c1ccc[nH]1)[C@@H]1O[C@@H]([C@@H](C)C(=O)O)CC[C@@H]1C	87%
CCOc1cc(-c2sc(Nc3cc(C)ccc3OC)n[n+]2-c2ccccc2)ccc1OC	100%
O=C(COc1ccc(Br)cc1)Nc1ccc([N+](=O)[O-])cn1	101%
CC(=O)Nc1ccc(NC(=O)c2cc([N+](=O)[O-])cc([N+](=O)[O-])c2)cc1	82.4%
O=C1/C(=C/C=C/c2ccccc2)Oc2c1ccc(O)c2CN1CCN(CCO)CC1	105%
CC(Oc1ccc2ccccc2c1)C(=O)NNC(=S)NC(=O)c1ccco1 (stereo not drawn)	112% [at 5 µM]

SMILES	viability
CCCOc1ccc(C(=O)NNC(=S)NC(=O)c2cccs2)cc1	74.2% [at 5 µM]
CCCOC(=O)c1ccc(NC(=O)c2ccc(Br)o2)cc1	104%
Cc1cc(C)nc(-n2nc(C)cc2Nc2ccccc2)n1	89% [at 5 µM]
CCCc1cc(=O)n2[nH]c(C)c(-c3ccccc3)c2n1	105%
Clc1cccc(-c2ccc(CNCc3ccccn3)o2)c1	111% [at 5 µM]
COc1cc(N=c2ssnc2Cl)cc(OC)c1OC	109%
CCN(CC)c1ccc(-c2sc(Nc3ccccc3)n[n+]2-c2ccc(F)cc2)cc1	81%
Cc1nn(-c2ccccc2)nc1C(=O)c1c(C)[nH]n(-c2ccccc2)c1=O	101%
O=C(Nc1ncc(Cc2ccccc2Cl)s1)C1=NCCN1	85.5%
O=C(NC1CCCCC1)c1nc2c(nnn2Cc2ccccc2Cl)c(=O)[nH]1	90.9%
CCOC(=O)N1CCC(N2CCCC(C(=O)c3ccc4cc(OC)ccc4c3)C2)CC1 (stereo not drawn)	81.3%
CNC(C)C#Cc1ccc2oc3cc(C)c(C)cc3c(=O)c2c1 (stereo not drawn)	81.7%
CCCCOC(=O)c1ccc(NC(=O)c2nn(C)cc2Br)cc1	92.6%
O=S1(=O)N=C(N/N=C/C=C/c2ccccc2)c2ccccc21	109% [at 5 µM]
Cc1ccc(/C=C2\SC(=S)N(C3CCS(=O)(=O)C3)C2=O)o1 (stereo not drawn)	99.9%
CC(C)c1nnc(NC(=O)c2c(O)c3cccc4c3n(c2=O)CCC4)s1	97.2% [at 5 µM]
O=C(NNC(=O)c1ccccc1F)c1ccc(-c2ccc(Cl)cc2)o1	104% [at 5 µM]
COC(=O)c1cn(NC(=O)c2cnccn2)c(=O)c2ccccc12	75.4%
CCOC(=O)c1cc(-c2c(Cl)cccc2Cl)no1	107%
Cn1cnc([N+](=O)[O-])c1Sc1ccc([N+](=O)[O-])cc1	106% [at 5 µM]

SMILES	viability
Fc1ccc(-c2ccc(CNCc3ccccn3)o2)cc1Cl	109%
Clc1ccc(-c2ccc(CNCc3ccccn3)o2)cc1	96.1%
CCOC(=O)c1cc(COc2cc(Cl)cc(Cl)c2)on1	96.5%
Cc1cccc(OCC(=O)NNC(=O)c2cc3ccccc3oc2=O)c1	111%
O=C(COc1ccc2ccccc2c1)N/N=C/c1ccccn1	94.8%
Cc1cc(C)n2[nH]c(=O)c(N=Nc3cccc(Cl)c3)c2n1	99.3% [at 5 µM]
CN=C1S/C(=C\c2ccc(OCC(=O)OC)c(OC)c2)C(=O)N1C	94%
COc1cccc(OCCNC(=O)c2cc([N+](=O)[O-])cc([N+](=O)[O-])c2)c1	102%
Cc1n[nH]c(C)c1CCOc1ccc(C(C)C)cc1	77.2%
CC(C)c1ccc(OCC(=O)NNC(=O)c2cnccn2)cc1	97.1%
O=C1Nc2ccccc2/C1=C/C(=O)c1cccs1	103%
O=C(COC(=O)c1ccc(O)cc1O)c1ccc2c(c1)OCO2	104% [at 5 µM]
O=C(NN=C(Cc1ccccc1)Cc1ccccc1)c1ccncc1	98.5%
CCCCCn1c(=O)c2ccccc2n2c(CCl)nnc12	89.4% [at 5 µM]
CC(C)(C)Nc1nc(NC(C)(C)C)nc(-n2ccnc2)n1	108% [at 5 µM]
CN1/C(=C\C(=O)COC(=O)C2COc3ccccc3O2)C(C)(C)c2ccccc21 (stereo not drawn)	105% [at 5 µM]
Cc1cccc(-c2nnc3sc(-c4ccccc4C)nn23)c1	88.6%
Cc1cc(C)cc(OC(=O)CCN2C(=O)c3ccccc3C2=O)c1	104%
